From PubChem BioAssay (Tox21)
“And” between values parts separate entries of the source, which are not always exact repeats. Equal values may be shown once. Inconclusive results are not listed. A call without a number means that no potency is given here. Where a structure was tested more than once in an assay, its records may differ in their call. The source made the active and inactive calls. Unless noted, the call rests on the fitted dose curve; in most records, active means well fitted curve in the direction sought with a large enough effect in the repeat runs; inconclusive means weak or mixed curves; inactive means no such curve, though single readings can be large; an effect the other way counts as inactive or inconclusive.

What was measured:
[1] = qHTS assay to identify small molecule antagonists of the androgen receptor (AR) signaling pathway using the MDA cell line in the presence of 0.5 nM R1881 - cell viability counter screen (AID 1259242); further: nearly all actives have a fitted effect of over 45% in size; further: potency means the concentration at half of the fitted maximal effect
Method in brief: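 Cytotoxicity toward MDA-kb2 cells is measured by CellTiter-Fluor live-cell protease fluorescence after 16 hr compound exposure at 37C in the presence of 0.5 nM R1881 stimulator.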

[2] = qHTS assay to identify small molecule phospholipidosis (PLD) inducers (AID 1259344; active means well fitted curve in the direction sought with a large enough effect; an effect the other way counts as inactive or inconclusive)
Method in brief: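 HepG2 cells on collagen I, attached 4 h at 37 C, were co-treated with compound and LipidTOX Red dye for 24 h at 37 C, then fixed with paraformaldehyde plus Hoechst 33342 and imaged by high-content microscopy for phospholipid accumulation.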

[3] = qHTS assay to identify small molecule HDAC inhibitors (AID 1259364); further: nearly all actives have a fitted effect of over 45% in size; further: potency means the concentration at half of the fitted maximal effect
Method in brief: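 Homogeneous cell-based luminescent assay of endogenous class I/II HDAC activity; HCT-116 cells, 2 h compound exposure, 30 min HDAC-Glo development at RT.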

[4] = qHTS assay to identify small molecule HDAC inhibitors - cell viability counter screen (AID 1259365); further: series mostly up to about 92 µM; nearly all actives have a fitted effect of over 50% in size
Method in brief: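 Cytotoxicity was gauged in wild-type HCT-116 cells after a brief 2hr treatment with DMSO-dissolved compounds at 37C and 5% CO2, using CellTiter-Glo luminescence developed for 30min at room temperature.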

[5] = qHTS assay to identify small molecule agonists of the sonic hedgehog signaling (Shh) pathway - cell viability counter screen (AID 1259366); further: nearly all actives have a fitted effect of over 50% in size; further: potency means the concentration at half of the fitted maximal effect
Method in brief: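 Stable Gli1-Luc NIH/3T3 clone, 2,000 cells/well. Compound exposure 24hr at 37C. Read-out: CellTiter-Fluor fluorescence.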

[6] = qHTS assay to identify small molecule antagonists of the sonic hedgehog signaling (Shh) pathway - cell viability counter screen (AID 1259367); further: nearly all actives have a fitted effect of over 55% in size; further: potency means the concentration at half of the fitted maximal effect
Method in brief: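 NIH/3T3-derived Gli1-Luc reporter cells (2,000 per well) rested 4 hr at 37 C, then received DMSO compounds plus conditioned medium. After 23 hr of treatment, CellTiter-Fluor was added for 1 hr at 37C and fluorescence read.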

[7] = qHTS assay to identify small molecule agonists of the sonic hedgehog signaling (Shh) pathway (AID 1259368; calls by dose curve;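 further: NIH/3T3-derived 3T3Gli1-Luc cells carrying a stable Gli1-driven firefly luciferase reporter; series mostly up to about 92 µM; nearly all actives have a fitted effect of over 15% in size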)
Method in brief: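 Steps: seed 3T3 Gli1-Luc cells, incubate 4 hr at 37 C, pin-transfer compounds in DMSO alongside a positive control, incubate 24 hr, add luciferase detection reagent, wait 30 min at room temperature, read luminescence.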

[8] = qHTS assay to identify small molecule agonists of the androgen receptor (AR) signaling pathway in the presence of an antagonist - cell viability counter screen (AID 1259379); further: nearly all actives have a fitted effect of over 25% in size; further: potency means the concentration at half of the fitted maximal effect
Method in brief: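 Fluorescence from CellTiter-Fluor, added after 15 hr and read 1 hr later, gave cell viability. Cells were MDA-kb2 exposed to compounds (15 concentrations) in the presence of 3.0uM nilutamide at 37C, 0% CO2.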

[9] = qHTS assay to identify small molecule antagonists of the estrogen receptor beta (ER-beta) signaling pathway - cell viability counter screen (AID 1259382); further: nearly all actives have a fitted effect of over 55% in size; further: potency means the concentration at half of the fitted maximal effect
Method in brief: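 Following a 6 hr plating period, HEK293T cells carrying a UAS-driven beta-lactamase reporter under ER-beta control received compounds and 1nM E2 (final). After 16 hr at 37C and 2 hr substrate loading, CellTiter-Glo luminescence indicated viability.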

[10] = qHTS assay to identify small molecule agonists or antagonists of the thyroid stimulating hormone receptor (TSHR) signaling pathway - wild type cell line counter screen (AID 1259384; calls by dose curve)
Method in brief: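 Wild-type HEK293 cells were plated 18 h at 37 C/5% CO2, pin-dosed with compound plus Ro20-1724 medium, held 30 min at room temperature, then given cAMP-d2 and anti-cAMP-cryptate; fluorescence was read after 1 h. Fifteen concentrations, triplicate.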

[11] = biological target: Thyrotropin receptor (Homo sapiens) (UniProt P16473); assay: qHTS assay to identify small molecule antagonists of the thyroid stimulating hormone receptor (TSHR) signaling pathway (AID 1259385; calls by dose curve; further: nearly all actives have a fitted effect of over 20% in size)
Sequence of Thyrotropin receptor (Homo sapiens) (P16473 whole entry, looked up): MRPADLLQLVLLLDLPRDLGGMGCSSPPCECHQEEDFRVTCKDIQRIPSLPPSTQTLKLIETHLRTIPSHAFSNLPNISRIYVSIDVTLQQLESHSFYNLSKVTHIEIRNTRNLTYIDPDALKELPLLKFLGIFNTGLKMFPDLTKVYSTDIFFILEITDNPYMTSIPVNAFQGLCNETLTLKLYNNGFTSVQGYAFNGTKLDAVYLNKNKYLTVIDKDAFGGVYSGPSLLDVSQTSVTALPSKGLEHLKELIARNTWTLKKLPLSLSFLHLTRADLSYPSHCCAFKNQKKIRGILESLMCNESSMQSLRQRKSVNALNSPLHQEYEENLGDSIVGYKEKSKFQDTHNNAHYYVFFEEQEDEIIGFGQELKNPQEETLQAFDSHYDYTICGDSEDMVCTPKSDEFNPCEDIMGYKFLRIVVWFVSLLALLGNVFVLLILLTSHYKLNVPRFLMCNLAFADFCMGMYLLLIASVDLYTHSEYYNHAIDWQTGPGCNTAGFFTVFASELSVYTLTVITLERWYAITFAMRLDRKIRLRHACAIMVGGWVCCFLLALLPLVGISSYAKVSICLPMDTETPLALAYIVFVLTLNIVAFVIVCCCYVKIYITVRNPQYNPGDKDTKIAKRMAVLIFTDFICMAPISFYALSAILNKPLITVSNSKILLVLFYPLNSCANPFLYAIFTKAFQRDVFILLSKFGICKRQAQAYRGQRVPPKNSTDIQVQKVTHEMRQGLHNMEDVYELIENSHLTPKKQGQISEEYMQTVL
Method in brief: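 TSHR-HEK293 cells were plated and held 18 h at 37C/5% CO2, then given compound plus Ro20-1724 and stimulated with TSH at 1.5 ng/mL final. After 30 min at room temperature, cAMP was detected with cAMP-d2/anti-cAMP-cryptate (1 h) by fluorescence.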

[12] = qHTS assay to identify small molecule agonists of the estrogen receptor alpha (ER-alpha) signaling pathway in the presence of an antagonist - cell viability counter screen (AID 1259386);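 further: cells exposed to compounds for 22 h at 37 °C before the viability read; nearly all actives have a fitted effect of over 30% in size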; further: potency means the concentration at half of the fitted maximal effect
Method in brief: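 Cells are starved of estrogens for 5 days in charcoal-stripped serum, seeded for 24hr and co-treated with ICI-182,780 (10.0nM final) and test compounds. After 22hr at 37C, viability is read as CellTiter-Fluor fluorescence.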

[13] = biological target: Estrogen receptor beta (Homo sapiens) (UniProt Q92731); assay: qHTS assay to identify small molecule agonists of the estrogen receptor beta (ER-beta) signaling pathway (AID 1259377; active means well fitted activation curve with a large enough effect in the signal ratio in the repeat runs, not every such curve was filed as active; the % refers to the signal ratio; further: potency means the concentration at half of the fitted maximal effect)
Sequence of Estrogen receptor beta (Homo sapiens) (Q92731 whole entry, looked up): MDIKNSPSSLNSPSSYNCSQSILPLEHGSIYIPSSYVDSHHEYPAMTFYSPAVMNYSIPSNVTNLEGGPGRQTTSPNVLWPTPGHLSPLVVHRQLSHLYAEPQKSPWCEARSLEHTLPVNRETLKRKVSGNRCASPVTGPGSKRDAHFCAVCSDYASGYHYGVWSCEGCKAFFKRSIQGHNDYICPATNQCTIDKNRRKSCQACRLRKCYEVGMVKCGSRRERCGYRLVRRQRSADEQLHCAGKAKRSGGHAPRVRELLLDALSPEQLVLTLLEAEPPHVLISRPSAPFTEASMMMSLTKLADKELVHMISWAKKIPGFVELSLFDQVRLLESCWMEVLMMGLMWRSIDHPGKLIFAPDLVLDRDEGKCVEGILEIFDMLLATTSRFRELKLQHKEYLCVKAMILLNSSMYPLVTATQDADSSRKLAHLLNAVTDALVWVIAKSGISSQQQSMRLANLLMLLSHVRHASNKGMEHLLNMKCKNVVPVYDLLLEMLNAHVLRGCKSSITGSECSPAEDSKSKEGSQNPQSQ
Method in brief: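 Measured by fluorescence intensity from a B/G FRET beta-lactamase substrate (2 h, room temperature) in ER-beta-UAS-bla HEK293T cells treated with DMSO-dissolved compounds for 16 hr at 37C and 5% CO2.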

[14] = biological target: Estrogen receptor beta (Homo sapiens) (UniProt Q92731); assay: qHTS assay to identify small molecule antagonists of the estrogen receptor beta (ER-beta) signaling pathway (AID 1259378; active means well fitted inhibition curve with a large enough effect in the signal ratio in the repeat runs, not every such curve was filed as active; the % refers to the signal ratio)
Method in brief: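 ER-beta-UAS-bla HEK293T (GripTite) cells in 2% charcoal-stripped FBS medium were preincubated 6 hr at 37C, dosed with compound, then stimulated with 1 nM E2 (final) for 16 hr; beta-lactamase reporter read by B/G FRET fluorescence after 2 hr substrate loading.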

[15] = qHTS assay to identify small molecule agonists of the estrogen receptor beta (ER-beta) signaling pathway - cell viability counter screen (AID 1259380); further: nearly all actives have a fitted effect of over 30% in size; further: potency means the concentration at half of the fitted maximal effect
Method in brief: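 Same-well viability counter screen. Cells: ER-beta-UAS-bla HEK293T, plated 6 hr before compound, in 2% charcoal-stripped FBS. Compound exposure 16 hr, 37C; viability by CellTiter-Glo luminescence after 30 min at room temperature.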

[16] = qHTS assay to identify small molecule antagonists of the sonic hedgehog signaling (Shh) pathway (AID 1259369; calls by dose curve; further: nearly all actives have a fitted effect of over 45% in size; further: potency means the concentration at half of the fitted maximal effect)
Method in brief: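 Inhibition of Shh signalling is measured as reduced Gli1-response-element firefly luciferase output in an NIH/3T3-derived stable reporter clone stimulated with conditioned medium for 24hr.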

[17] = biological target: Androgen receptor (Homo sapiens) (UniProt P10275); assay: qHTS assay to identify small molecule agonists of the androgen receptor (AR) signaling pathway in the presence of an antagonist (AID 1259381; calls by dose curve; further: nearly all actives have a fitted effect of over 15% in size)
Sequence of Androgen receptor (Homo sapiens) (P10275 whole entry, looked up): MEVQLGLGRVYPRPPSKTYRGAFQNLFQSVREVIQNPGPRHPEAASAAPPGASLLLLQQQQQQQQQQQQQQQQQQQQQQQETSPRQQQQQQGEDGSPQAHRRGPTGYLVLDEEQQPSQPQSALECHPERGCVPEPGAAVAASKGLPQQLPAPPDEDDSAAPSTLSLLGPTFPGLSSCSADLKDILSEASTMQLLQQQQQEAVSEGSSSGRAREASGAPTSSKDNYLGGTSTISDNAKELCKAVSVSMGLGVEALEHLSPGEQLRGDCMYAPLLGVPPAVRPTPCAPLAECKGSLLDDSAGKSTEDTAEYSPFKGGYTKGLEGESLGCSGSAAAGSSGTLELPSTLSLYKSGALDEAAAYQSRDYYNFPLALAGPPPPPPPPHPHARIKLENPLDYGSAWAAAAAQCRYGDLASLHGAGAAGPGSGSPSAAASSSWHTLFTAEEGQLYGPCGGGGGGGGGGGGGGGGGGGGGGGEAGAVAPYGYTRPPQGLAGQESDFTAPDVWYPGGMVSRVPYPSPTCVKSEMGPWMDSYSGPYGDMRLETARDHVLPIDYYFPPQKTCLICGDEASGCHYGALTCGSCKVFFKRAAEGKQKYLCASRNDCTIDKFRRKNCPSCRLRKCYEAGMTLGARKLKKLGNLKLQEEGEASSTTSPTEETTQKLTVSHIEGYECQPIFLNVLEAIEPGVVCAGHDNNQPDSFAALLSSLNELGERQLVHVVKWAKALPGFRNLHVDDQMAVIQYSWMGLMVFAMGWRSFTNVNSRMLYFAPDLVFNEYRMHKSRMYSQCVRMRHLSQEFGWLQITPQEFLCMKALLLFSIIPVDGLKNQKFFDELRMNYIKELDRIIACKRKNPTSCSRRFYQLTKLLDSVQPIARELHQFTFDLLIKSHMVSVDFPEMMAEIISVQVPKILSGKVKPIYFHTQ
Method in brief: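 Cells are MDA-kb2 (human breast carcinoma, MMTV-luc, AR/GR responsive). Nilutamide is present at 3.0uM final throughout; compounds are added at 15 concentrations and incubated 16hr at 37C before ONE-Glo luminescence detection.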

[18] = biological target: Estrogen receptor (Homo sapiens) (UniProt P03372); assay: qHTS assay to identify small molecule agonists of the estrogen receptor alpha (ER-alpha) signaling pathway in the presence of an antagonist (AID 1259383; calls by dose curve; further: top concentration of the series differs between compounds; nearly all actives have a fitted effect of over 15% in size)
Sequence of Estrogen receptor (Homo sapiens) (P03372 whole entry, looked up): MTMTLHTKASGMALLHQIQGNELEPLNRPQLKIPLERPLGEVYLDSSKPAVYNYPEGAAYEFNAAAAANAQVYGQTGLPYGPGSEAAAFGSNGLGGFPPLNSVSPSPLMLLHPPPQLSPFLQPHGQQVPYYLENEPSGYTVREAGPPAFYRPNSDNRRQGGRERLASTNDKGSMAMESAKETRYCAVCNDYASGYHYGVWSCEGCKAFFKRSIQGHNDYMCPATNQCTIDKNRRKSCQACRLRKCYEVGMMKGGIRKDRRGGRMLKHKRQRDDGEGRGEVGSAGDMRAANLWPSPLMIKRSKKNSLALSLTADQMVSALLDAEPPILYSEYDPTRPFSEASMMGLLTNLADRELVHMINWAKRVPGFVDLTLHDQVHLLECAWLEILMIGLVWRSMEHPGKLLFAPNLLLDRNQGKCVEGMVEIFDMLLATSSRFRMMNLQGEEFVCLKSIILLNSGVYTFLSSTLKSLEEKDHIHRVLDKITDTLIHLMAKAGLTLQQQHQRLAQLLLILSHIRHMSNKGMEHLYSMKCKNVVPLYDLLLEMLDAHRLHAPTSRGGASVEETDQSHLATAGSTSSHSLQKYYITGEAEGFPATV
Method in brief: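 Cells are hormone-deprived for 5 days (charcoal-stripped FBS, no phenol red), plated for 24hr, spiked with 10.0nM ICI-182,780, then dosed at 15 concentrations. After 22hr at 37C, ONE-Glo luminescence reports ERE-luciferase activity.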

SMILES	Potency [1]	Potency [2]	Potency [3]	Potency [4]	Potency [5]	Potency [6]	Potency [7]	Potency [8]	Potency [9]	outcome [10]	Potency [11]	Potency [12]	Potency [13]	Potency [14]	Potency [15]	Potency [16]	outcome [17]	Potency [18]
CCO[C@@H]1O[C@H](C(COCc2ccccc2)OCc2ccccc2)[C@H](OCc2ccccc2)[C@H]1O (some centres not stated)	inactive	inactive	inactive	inactive	inactive	inactive	inactive	inactive	inactive	inactive	inactive	inactive	–	–	–	–	–	–
OCC(F)(F)F	inactive	–	inactive	inactive	inactive	inactive	inactive	inactive	inactive	–	inactive	inactive	inactive	inactive	inactive	–	–	–
Nc1nc(-c2ccccc2)cs1	inactive	–	21.6 µM (active)	inactive	inactive	inactive	inactive	inactive	inactive	inactive	inactive	inactive	–	–	inactive	inactive	–	–
CCCCOC(=O)CC	inactive	–	inactive	inactive	inactive	inactive	inactive	inactive	inactive	–	inactive	inactive	inactive	inactive	inactive	inactive	–	–
O=C1C(c2[nH]c3ccc(S(=O)(=O)O)cc3c2O)=Nc2ccc(S(=O)(=O)O)cc21	inactive	inactive	54.5 µM (active)	–	inactive	inactive	inactive	–	inactive	–	–	–	inactive	–	inactive	inactive	–	–
C=CCn1c(=O)n(CC=C)c(=O)n(CC=C)c1=O	inactive	–	inactive	inactive	inactive	inactive	inactive	inactive	inactive	–	inactive	–	inactive	inactive	–	–	–	–
CCCCCCCCCCCCOC(=O)c1ccc(O)cc1	inactive	–	inactive	inactive	inactive	inactive	inactive	inactive	inactive	–	–	inactive	inactive	–	inactive	inactive	inactive	inactive
Cc1cc(C(C#N)c2ccc(Cl)cc2)c(Cl)cc1NC(=O)c1cc(I)cc(I)c1O (configuration not stated)	inactive	inactive	inactive	inactive	–	inactive	inactive	–	23.7 µM (active)	–	–	–	inactive	–	11.9 µM (active)	26.6 µM (active)	–	inactive
CCCCCC(C)OC(=O)COc1ccc(Cl)c2cccnc12 (configuration not stated)	inactive	–	inactive	inactive	inactive	inactive	inactive	inactive	inactive	inactive	inactive	inactive	–	–	54.5 µM (active)	54.5 µM (active)	–	–
CC(C)(C)c1ccc(C(O)CCCN2CCC(C(O)(c3ccccc3)c3ccccc3)CC2)cc1 (configuration not stated)	16.8 µM (active)	inactive	inactive	–	26.6 µM (active)	inactive	inactive	23.7 µM (active)	inactive	inactive	–	inactive	–	–	–	–	–	–
O=C1CCc2ccc(OCCCCN3CCN(c4cccc(Cl)c4Cl)CC3)cc2N1	29.8 µM (active)	inactive	inactive	inactive	–	inactive	inactive	26.6 µM (active)	33.5 µM (active)	–	inactive	29.8 µM (active)	–	–	10.6 µM (active)	–	–	–
Oc1ccccc1O	inactive	–	inactive	inactive	9.81 µM (active) and 15.4 µM (active)	6.19 µM (active) and 15.4 µM (active)	inactive	inactive	inactive	inactive	inactive	inactive	22 µM (active) and 24.3 µM (active)	–	inactive	874 nM (active) and inactive	–	–
O=[N+]([O-])c1ccc(F)c(Cl)c1	inactive	–	inactive	inactive	inactive	inactive	inactive	inactive	inactive	–	inactive	–	inactive	inactive	–	inactive	–	–
Oc1cc(Cl)cc(Cl)c1Cl	inactive	–	inactive	inactive	inactive	inactive	inactive	–	inactive	inactive	inactive	–	inactive	–	31.4 µM (active)	31.4 µM (active)	–	–
c1ccc(C(O[C@@H]2CCCN(CCc3ccc4c(c3)OCO4)C2)c2ccccc2)cc1	inactive	–	inactive	inactive	inactive	inactive	inactive	–	inactive	inactive	inactive	–	inactive	–	–	–	–	–
O=[N+]([O-])c1ccc(O)cc1C(F)(F)F	27.3 µM (active)	–	inactive	inactive	inactive	inactive	inactive	30.6 µM (active)	inactive	inactive	inactive	27.3 µM (active)	inactive	–	–	inactive	–	–
COCCOc1cc2cc(C(=O)NC3CCN(C(C)C)CC3)n(CC(=O)Nc3ccc(Cl)cn3)c2cn1	inactive	–	inactive	inactive	inactive	inactive	inactive	inactive	inactive	–	inactive	inactive	inactive	inactive	inactive	15.2 µM (active)	–	–
